According to PubChem BioAssay AID1508600 (Functional Genomics Laboratory (NCATS/FGL), 2020):
The whole screen tested about 53,000 sequences, of which about 3,700 (7%) were called active.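 The calls were made as follows: active = gene knockdowns whose robust z-score for IL-1 alpha signal is at least 2 or at most -2, so actives lie on both sides; inactive = the rest.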 This excerpt belongs to a sample that is enriched for actives.

Experiment: Components of the Cytosolic LPS Sensing Pathway: Gene Identification via Genome-wide siRNA Screen;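 also: robust z of the log signal after scaling to non-targeting control siRNA wells of the plate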
Details: RAW264.7 macrophages, IL-1a HTRF, actives lie on both sides, screened at 100 nM (by protocol), cells primed 5 h with Pam3CSK4 first
Outline: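 Three distinct siRNAs per gene were tested singly at 100 nM in RAW264.7 macrophages. Following Pam3CSK4 priming and 24 hour LipidA transfection, IL-1a secretion was read by HTRF.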

z-score, active:
GCCUUUCUUCUGUCAAUGATT against Olfr281 2.38
CCUCUGUCAGUUGGUUAACTT against Mon2 -2.33
GGUCAAUUAUGAAGAGUUUTT against Calm3 3.04
AUGCUUUGAUCAGUAUGAATT against Vmn1r188 -2.38
GGGCUAGCAUCACAGUUUUTT against Tigd3 2.3
GGUAACGAUGCUGGAAUUCTT against Sdcbp 4.37
GGACAUUCUGCUACACAAGTT against Bsx 2.63
GCUCCAUGAAUGUCCAACATT against Sphkap -2.41
GGAUGCACUCAAGAAUUACTT against Ccdc65 2.11
GGUGAAGAAAGUCAAGAAGTT against Spi1 -2.46
CCAUUUCUCACCAGUGAUCTT against Gm5535 -2.61
GGGUUACAAUAACUGGACATT against Ggcx 2.32
GGAUCUGAGCCUUAACAAGTT against Lpcat3 2.92
GGAACAGAUAACAUUAUGGTT against Cpeb3 2.79
GGGACUUUAAAAAAGACUCTT against Olfr1366 2.1
GGAUGACCUCAUGCUUAUUTT against Prss37 -2.31
GGAAAACUGCUUUGAGCUGTT against Thap7 2.72
GCUUCACUCUCUUCUUUGCTT against Olfr1463 -3.05
GGAACAGAGAUAUGAAACATT against Olfr738 -2.4
GGAGACUUCAGUGCCUCUUTT against Slc16a11 2.45
GCCAAUGAACCGAUCUCUGTT against Ep400 -2.13
GGAGGAUGAGAUGAUGCCATT against Sez6l2 -2.19
CCUUCCUACAACAAGUGUGTT against Galnt1 2.02
CCCAUACUGUCACUUUAAGTT against H2bc8 -2.23

z-score, inactive:
AACACUGGGUACAUCUACATT against H2-Q7 1.75
GGAACACCUACAGUAUAAATT against Cdc123 -0.39
GGAUUUCAAAAACCACGUGTT against Snx1 1.14
CGCCUCAUCAUCUCGAUUCTT against Cnga3 -1.63
GCAAGAAGUUCCUAUCAUCTT against Polr2b -1.67
GCACAAGUCUAAACAGCUGTT against Fermt1 0.494
GGAAUGCAAUGACAAAUGATT against Kank3 0.198
GGGCUACUACAAUGAGUACTT against Phospho1 0.412
GCUGAAUACAGUUGGUGCUTT against Nelfa -0.259
GGCCAUGGUUCUAUAGGACTT against Zbtb37 0.764
GGACUAGUCCUAAGAAGAGTT against Rbmxl2 -1.27
GGUCGUGCGAUCCACAGAUTT against Vangl2 -0.44
GGGAAUUUCGGCUGUUUUATT against Cts8 1.85
CCAUUGCAUGCAAUGACUATT against S100a10 -1.25
CCUAAUUUCCUAGAUCUUCTT against Rtp1 -0.439
CGGUGUACGAGUUAGAGAATT against Crybb3 1.75
GCCGAGCUUUUGUGAGUAUTT against Rhobtb2 0.247
GCUCCCAUUAUCAUUCAAATT against D3Ertd751e 1.67
GGUCCUAACAUCCAGAGUGTT against Zfp438 -1.06
GCACAUUCAGAUGAGGACUTT against Rnf6 -1.05
GGAAGAACGACAAGAACAUTT against Tgfbr2 1.02
GGUAGAGAUGUACAUUUGGTT against Chrdl2 -1.72
GGUUUUAUGCAUUAGCUCCTT against Lipf 0.502
GGAUUCAGAAGGCCUCAGUTT against Olfr399 0.132
GGAAGAAGCAGGUGAUUAATT against Grb14 -1.24
GGGAAUGAAAAGUCAAAAGTT against Stard7 -0.047
AGCCGAUCCUGUGCCUGUUTT against Dnph1 0.592
GGCCAAUGCACUGUGUUACTT against Tinag 1.25
GGCCGUAAUAUCUCCUCCUTT against Krt13 1.41
GGAAUUUGUGGAGAAACUATT against Gabbr1 -0.232
GGUUUUCACCAUAUGCAGCTT against Zfp353-ps 0.267
GACCAACCCUCACUAAGCUTT against Tcstv3 -0.364
GCCUUGUUUAUAUGCCCAATT against Olfr592 0.0232
GCAAUGCAAAAGAUGCCCUTT against Chchd7 0.0804
GCUAUCAUGAAGCUAAAUGTT against Igf2bp1 0.267
GGCGAAUUAUUGAAAACGUTT against Actr8 0.916
GGAUGUGACAUGAAUCCUGTT against Ankle1 -0.49
CCCAAAUGAUUGGAUCUGUTT against Cd40lg 0.273
CGGAGUGUACCAUCUACACTT against Agpat4 0.193
CGGGAUCUAUCCACUGAUGTT against Nrbp2 -0.983
GGAUCAGCUGUUGCCAGAGTT against Zfp384 0.806
CCUUAUCUAUAACUCUGCUTT against Tirap -0.772
GGAAAGCACUUUUAUUCCUTT against Sgip1 -0.901
GGGAAGGAUUUUUGAUGAUTT against Arfgap1 1.33
CCCGAAAGACAUGUAUUCGTT against Mrps18b -0.38
CCGCAUUUCAGACAUAGGCTT against Olfr248 -0.729
GGUCUUGGAGGAUCCCAAUTT against Tex13a -1.55
GCUGUAUGGGAAGGGUUACTT against Tsen2 0.829
GCCACAGGAUGCUAGCAAATT against Bex2 0.282
GCAAAUCAGUCUAUCGCUGTT against Mcpt8 0.39
GCUCCGGAAAGUAAGCAGATT against Tnfrsf26 0.259
GGUUAUUUCUGAAAUGUGCTT against Fbxl4 -1.3
GGAUUUUGUGAAUAAAUGCTT against Map2k1 1.31
GGCCUACAUUUUAAUUCAGTT against Tmem132c -0.167
GGUAUUGUGGCCAGUAUUUTT against Ptdss2 0.185
GGAUUGAGUCCUAUGAAGGTT against Stard3nl -1.09
CCUAUGGUAGAAAAAUACUTT against Fundc1 -0.252
GGUACUGCUAUGAGAAACUTT against Adam22 0.224
GGCUUUACUUCUUGCUGUGTT against Olfr1412 -0.918
ACAGGAGUCCAUAGCCGUCTT against Aspscr1 -1.47
GGGACACCAAGUUUUCCAUTT against Paqr7 1.63
GGAUUUGUACACACUUCAATT against Tcim 1.48
GGAACACAAAUUGUGCUUATT against Zfp462 0.199
GGUUUUGAGAUUGAAAGAATT against Myof -0.344
CGUACAUCAGAAUGUUAAUTT against Fkbp4 1.46
GCUGUUCUAUCAGACCUUUTT against Cyp2b10 -0.236
GGCAGUUAGUAAGUUUAAATT against Eif5a2 1.22
GGUUUGCUACACUUCAGAATT against Xpr1 0.101
GGCCAUAUCUUAAAGUUAATT against Hcfc1r1 -0.246
GGACAUAGCAUCUUCACUUTT against Mpp3 -1.31
GGAAGUGCUCUGCUGUACATT against Eml6 0.655
GCAAGUUAACCAGACCCAATT against Mro 0.709
GGAGAAGAAGAUUUUUGGCTT against Gpr108 -0.684
GCUAGAAGCUUUCUAUUCUTT against Hsph1 1.68
GCUUGUUCGGGAAUCUUAUTT against Olfr292 0.116
GGUUAGAAUAUGCAGAACATT against Arntl -0.525
GGAACUUAAGACUUUCAAGTT against Abcf2 0.904
GGAAGUCUGCCUGUUCUUGTT against Galnt10 0.744
GGACUUCGUGAACAAGAUCTT against Grin2b -0.439
GAAGGUGAAGUGCAGGAAGTT against Fxyd7 -0.081
GGUCUGAGUUUUAAACAGUTT against Gmfb 1.13
GCCCAGAAUAGACAAACCGTT against Wfdc15b -1.95
CCAUCUCAUCCCACGACACTT against Mrgprx1 -0.334
CGACUGUCGUUUGUUGAUGTT against Tktl2 -0.766
